Screening data (PubChem)
The list is not random: actives were taken first. Their share in the collection is about 9.3%.
ELG1 repair inh = qHTS screen for small molecules that inhibit ELG1-dependent DNA repair in human embryonic kidney (HEK293T) cells expressing luciferase-tagged ELG1; HEK293T ELG1-luciferase reporter, luminescence, 16 h; DNA damage induced by 5-fluorouridine; Potency, µM (titrated, usually from 46.1 µM), for the others: top-dose activity change, negative = inhibition, most hits filed as inhibitors; actives 2.3% (n = 330,000); AID 504467, 2011; also: % is scaled to controls: 0 for no effect and ±100 for the full control effect; nearly all actives have a fitted effect of over 55% in size
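Luminescence from the luciferase reporter, measured 30 min after ONE-Glo reagent at room temperature, was the read-out. Beforehand, 2,000 cells per well were exposed for 16 hr at 37 °C to 5-fluorouridine together with compound or vehicle.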
ELG1 genotoxic = qHTS screen for small molecules that induce genotoxicity in human embryonic kidney (HEK293T) cells expressing luciferase-tagged ELG1 | HEK293T ELG1-luciferase reporter, luminescence, 16 h | Potency, µM (titrated, usually from 46 µM), for inactives: top-dose activity change, positive = activation, actives largely listed as activators | actives 1.3% (n = 330,000) | AID 504466, 2011; also: % of control where 0% means no effect; nearly all actives have a fitted effect of over 60% in size
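Genotoxic stress is detected as increased luminescence from luciferase-tagged ELG1 in HEK293T cells, measured with ONE-Glo after a 16 hr treatment at 37 °C.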
SMN2 splice enh = qHTS Assay for Enhancers of SMN2 Splice Variant Expression. HEK293 SMN2-luciferase splicing reporter, luminescence, 30-36 h. Potency, µM (titrated, usually from 46.1 µM), without a hit: top-dose activity change, positive = activation, usual class: activators. actives 2.8% (n = 210,000); also: % of control where 0% means no effect; nearly all actives have a fitted effect of over 55% in size
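HEK293 cells carry an SMN2 […]–luciferase reporter in which exon 7 inclusion puts luciferase in frame. Cells were plated 10-12 h before compound addition, then incubated 30-36 h at 37C. ONE-Glo luminescence was read; sodium butyrate at 4.5 mM final served as control.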
FLuc modulator = qHTS profiling assay for firefly luciferase inhibitor/activator using purifed enzyme and Km concentrations of substrates (counterscreen for miR-21 project) | Luciferin 4-monooxygenase (Photinus pyralis), P08659 | Potency, µM (top dose mostly 57.5 µM), without a hit: top-dose activity change, negative = inhibition, actives largely listed as inhibitors | purified FLuc, Km substrates, luminescence inhibition | actives 6.9% (n = 360,000) | AID 588342, 2011;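 also: plate controls were vehicle for no effect and reference inhibitor for full effect; nearly all actives have a fitted effect of over 55% in size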
Target sequence (P08659 whole entry, looked up): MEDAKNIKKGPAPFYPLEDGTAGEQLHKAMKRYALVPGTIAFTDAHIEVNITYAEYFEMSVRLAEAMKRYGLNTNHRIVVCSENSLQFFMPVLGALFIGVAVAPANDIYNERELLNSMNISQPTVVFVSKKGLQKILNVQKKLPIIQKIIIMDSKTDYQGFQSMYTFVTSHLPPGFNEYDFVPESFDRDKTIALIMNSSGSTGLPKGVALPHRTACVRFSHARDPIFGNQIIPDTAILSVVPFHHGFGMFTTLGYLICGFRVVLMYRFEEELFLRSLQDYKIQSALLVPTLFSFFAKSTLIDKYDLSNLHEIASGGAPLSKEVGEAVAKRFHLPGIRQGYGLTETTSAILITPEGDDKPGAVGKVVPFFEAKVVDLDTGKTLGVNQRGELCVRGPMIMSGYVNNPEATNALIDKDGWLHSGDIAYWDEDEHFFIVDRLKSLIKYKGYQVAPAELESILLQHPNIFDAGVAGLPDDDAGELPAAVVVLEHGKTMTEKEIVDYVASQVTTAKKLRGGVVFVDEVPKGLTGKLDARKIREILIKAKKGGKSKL
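Biochemical qHTS of compounds, final roughly 60 µM downward over six points, against 10 nM purified firefly luciferase using Km concentrations of substrates (10 uM D-luciferin, 10 uM ATP) in Tris acetate pH 7.5 buffer; luminescence output.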
Rab9 promoter act = qHTS Assay for Rab9 Promoter Activators; Potency, µM (titrated, usually from 9.22 µM), inactives show at the top dose activation, negative = inhibition, hits mostly activators; AID 485297, 2010; actives 2.8% (n = 320,000); Huh7 Rab9 promoter-luciferase reporter, luminescence, 24 h; also: % of control where 0% means no effect; nearly all actives have a fitted effect of over 60% in size
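Luciferase signal after 10 min detection reagent at ambient indicates Rab9 promoter upregulation; stably transfected Huh7 cells were treated 24 h with compound in DMSO at 37 °C, 5% CO2.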
NPC1 prom act = qHTS Assay for NPC1 Promoter Activators. Huh7 NPC1 promoter luciferase reporter, 24 h. Potency, µM (doses to about 9.22 µM), without a hit: at the top dose activation, hits mostly activators. actives 2.4% (n = 320,000). AID 485313, 2010; also: % of control where 0% means no effect; nearly all actives have a fitted effect of over 60% in size
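Stable NPC1-promoter luciferase Huh7 line; cpd (DMSO) 24 h, 37 °C, 5% CO2; Amplite luciferase reagent 10 min RT; luminescence readout. qHTS format.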
Starred values were filed as active, the others as inactive; ? = inconclusive; . = no result given; [ ] = another dose, or the depositor's remark. Calls follow the shape of the dose curve; as a rule, active = well fitted curve in the direction sought with a large enough effect; inconclusive = small, poorly fitted or top-dose-only effect, or another doubt; inactive = no such curve, though single readings can be large; an effect the other way counts as inactive or inconclusive. Potency is read from the fitted curve at half-maximal effect.

SMILES	ELG1 repair inh	ELG1 genotoxic	SMN2 splice enh	FLuc modulator	Rab9 promoter act	NPC1 prom act
O=C(CCCN1C(=O)/C(=C/c2ccccc2)SC1=S)Nc1ccc(C(=O)O)c(O)c1	9.9%	1.6%	.	12µM*	2.7%	-2.8%
Cc1cc(-c2n[nH]c(=S)n2/N=C/c2c[nH]c3ccccc23)n[nH]1	-3.4%	-0.2%	.	2.9%	11.1%	-3.4%
CN(CC1CCCO1)S(=O)(=O)c1ccc(C(=O)Nc2ccc(S(N)(=O)=O)cc2)cc1 (configuration not stated)	9.4%	0.4%	.	1.6%	20.9%	-1.8%
Cc1ccc(C(=O)NCCCc2ccccc2)s1	?	?	12.6µM*	21.3µM*	?	3.98µM*
CCn1c(SCC(=O)N/N=C/c2ccc(OC)c(OC)c2)nc2ccccc21	-5.1%	6.2%	4.2%	16.9µM*	-1.6%	1.1%
O=C(Nc1ccc(S(=O)(=O)N2CCc3ccccc32)cc1)c1ccco1	20.6µM*	-10.0%	-23.7%	0.4%	-3.6%	-0.9%
C=CCOc1ccc(/C=N/NC(C)=O)cc1OCC	4.5%	0.7%	-2.2%	-1.4%	-5.8%	-0.4%
COc1ccccc1-c1nc(SCC(=O)c2ccc(Cl)cc2)n[nH]1	.	.	13.8%	-4.1%	.	.
O=C(c1ccc(Cl)cc1)c1cnc(Nc2ccccc2Cl)s1	?	?	22.4µM*	1.51µM*	1.12µM*	1.78µM*
O=c1[nH]cc(N2CCCCCC2)c(=O)[nH]1	-7.9%	-2.3%	.	5.5%	-3.3%	0.1%
COc1ccc(OC)c(NC(=O)Nc2ccc3c(c2)OCO3)c1	0.2%	-0.1%	.	26.9µM*	7.8%	3.6%
Cc1ccc(OCC(=O)N2CCc3ccccc32)cc1	?	16.4µM*	14.1µM*	2.69µM*	3.55µM*	2.82µM*
C[C@H]1CC[C@@H]2N(C1)C[C@H]1[C@@H]3C[C@H]4[C@@H](C/C(=N\O)[C@H]5C[C@@H](O)CC[C@@]54C)[C@@H]3CC[C@H]1[C@]2(C)O	.	.	5.7%	.	.	.
CN(CCC#N)C(=O)COC(=O)c1c2c(nc3ccccc13)/C(=C/c1ccco1)CC2	?	7.8%	22.4µM*	10.7µM*	?	?
CC(C)OC(=O)c1ccc(COC(=O)c2cccc(-c3nnc(-c4ccccc4)o3)c2)cc1	?	?	5.01µM*	?	2.51µM*	2.24µM*
O=C(NCC1CCN(Cc2ccccc2F)CC1)C1CCCN(c2ncnc3c2nc2n3CCCCC2)C1 (configuration not stated)	7.3µM*	-8.0%	.	-0.6%	-1.5%	-3.2%
COc1ccc(NC(=O)/C=C/c2ccc(OC(F)F)cc2)cn1	?	-9.5%	.	12µM*	-4.0%	-44.9%
Cc1ccc(NC(=O)CNCc2cccs2)c(Br)c1	?	?	.	26.9µM*	19.2%	29.9%
Cc1ccccc1S(=O)(=O)Cc1ccc(C(=O)N2CCN(c3ccc(F)cc3)CC2)o1	?	-8.1%	-28.8%	0.7%	3.0%	-1.0%
O=C(Nc1ccccc1)Nc1nnc(/C=C/c2ccccc2Cl)s1	16.6%	0.5%	.	-2.9%	0.7%	-3.1%
CCCCC1=CC2=C(OC(C)=O)C(=O)C(C)(OC(=O)C3CCCC3)C(=O)C2=CO1 (configuration not stated)	.	.	12.2%	.	.	.
COc1ccc(Nc2ccc([N+](=O)[O-])cn2)cc1	?	-0.4%	.	?	?	?
COc1ccc(OC)c(/C=C2\SC(N3CCCC(C)C3)=NC2=O)c1 (configuration not stated)	?	0.9%	.	?	-3.0%	5.7%
O=C(Nc1ccc(N2CCN(C(=O)c3cccs3)CC2)cc1)c1ccccc1F	?	-8.5%	.	-4.0%	-6.2%	-19.7%
CCC/C(=N\NC(=O)c1csc(C)c1C)c1cccs1	?	10.3µM*	15.8µM*	4.78µM*	3.16µM*	?
SMILES	ELG1 repair inh	ELG1 genotoxic	SMN2 splice enh	FLuc modulator	Rab9 promoter act	NPC1 prom act
O=[N+]([O-])c1cccc(S(=O)(=O)Nc2ccc(-c3ccc(N4CCOCC4)nn3)cc2)c1	14.9%	-1.1%	.	21.3µM*	0.7%	0.7%
CSCc1nc2scc(-c3ccccc3)c2c(=O)[nH]1	-8.8%	3.5%	-3.9%	4.5%	-0.2%	-0.6%
O=C(/C=C/c1cccs1)Nc1scc(-c2ccccc2)c1C(=O)O	?	?	11.2µM*	3.79µM*	1.12µM*	1.41µM*
O=C(Nc1cccc(-c2ccc(N3CCCCC3)nn2)c1)c1ccc(Br)o1	?	2.31µM*	.	0.338µM*	2.82µM*	1.26µM*
CCOC(=O)c1cnc(SCC(=O)c2ccc3c(c2)OCCO3)nc1N	15.6%	4.2%	14.1%	21.3µM*	?	0.0%
O=C(Nc1ccc(Cl)cn1)C1CCN(c2ncnc3c2nc2n3CCCCC2)CC1	2.06µM*	3.2%	.	-3.2%	-23.5%	-12.4%
Cn1c(=O)c2c(nc(N3CCN(Cc4ccccc4)CC3)n2CCCc2ccccc2)n(C)c1=O	11.6µM*	-10.4%	-35.2%	7.7%	-7.4%	-2.5%
O=C(c1ccc2c(=O)n(Cc3ccccc3Cl)c(=S)[nH]c2c1)N1CCOCC1	-0.6%	-7.2%	.	1.8%	-1.4%	14.5%
Cc1cccn2c(=O)c(C=C(C#N)C#N)c(N3CCN(c4cccc(Cl)c4)CC3)nc12	?	-11.2%	.	-2.5%	-13.6%	-0.2%
Cc1nn(-c2ccccc2)c(N)c1N=Nc1ccccc1	?	?	12.6µM*	6.75µM*	2µM*	2.82µM*
Cc1cn([C@H]2C[C@H](N=[N+]=[N-])[C@H](CO)O2)c(=O)[nH]c1=O	.	.	-16.8%[9.22 µM]	.	.	.
CC[C@@]12C(=O)N(c3cccc(Br)c3)C(=O)N1[C@H](c1cccc(C)c1)[C@@H]1C(=O)N(Cc3ccccc3)C(=O)[C@@H]12	-11.8%	-3.4%	.	4.4%	-6.4%	-0.8%
CCCOc1ccc(C(=O)CCC(=O)Nc2ccc(N3CCN(C)CC3)cc2)cc1	3.5%	2.7%	.	-20.7%	8.4%	-2.3%
CCOC(=O)c1c(C)[nH]c(C(=O)OCC(=O)N2CCc3ccccc32)c1C	19.0%	1.4%	7.9%	0.3%	1.6%	11.1%
Cn1c(N)c(C(=O)COC(=O)/C=C/c2ccc(Cl)c(Cl)c2)c(=O)n(C)c1=O	-2.1%	-1.7%	.	.	.	.
COc1nc(NC(=O)c2ccc(F)cc2)nc(OC)c1-c1ccccc1	1.8%	-9.2%	.	-4.6%	-0.1%	1.7%
COc1cccc(-c2nnc(-c3ccc(C)o3)o2)c1	?	?	2.82µM*	1.69µM*	0.708µM*	1.12µM*
